One may read the AC50 as the concentration giving half of the maximal activity seen.

From PubChem BioAssay (EPA / NIEHS) come the findings set out here.

Assay [1] has as its target human RAR-related Orphan Receptor beta (RORb), RORB (gene 6096) (UniProt Q92753). In words: ATG_RORb_TRANS: Attagene TRANS-FACTORIAL HepG2 Assay for human RAR-related Orphan Receptor beta (RORb) (AID 2283010; active = hit-call score of the fitted dose curve at least 0.9, where 1 is the maximum). The gist of the method:
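Multiplexed transcription-factor reporter assay: HepG2 cells transiently carrying NR-Gal4/GAL4-UAS constructs, 24 h treatment, mRNA quantified by RT-PCR plus capillary electrophoresis fluorescence; activity scored as induction over DMSO.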

Assay [2] deals with human RAR-related Orphan Receptor gamma (RORg), RORC (gene 6097) (UniProt P51449). In words: ATG_RORg_TRANS: Attagene TRANS-FACTORIAL HepG2 Assay for human RAR-related Orphan Receptor gamma (RORg) (AID 2283011; active = hit-call score of the fitted dose curve at least 0.9, where 1 is the maximum;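 for AC50: potency for induction of reporter transcripts above DMSO so activators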). In a few lines:
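First, HepG2 liver cells were transfected with GAL4-UAS-driven reporter constructs and the RORg-Gal4 fusion. Next, they were treated with chemical for 24 h. Finally, reporter mRNA was quantified by RT-PCR and capillary electrophoresis, with upward activity fitted against DMSO.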

The target in assay [3] is human Retinoid X Receptor beta (RXRb), RXRB (gene 6257) (UniProt P28702). The assay can be described thus: ATG_RXRb_TRANS: Attagene TRANS-FACTORIAL HepG2 Assay for human Retinoid X Receptor beta (RXRb) (AID 2283013; active = hit-call score of the fitted dose curve at least 0.9, where 1 is the maximum). The gist of the method: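 After a 24 h incubation with test chemical, transfected HepG2 cells carrying NR-Gal4 fusions and GAL4-UAS reporter transcription units yield RNA whose reporter cDNA is FAM-labelled, HpaI-cut and sized by capillary electrophoresis; increases over DMSO are scored.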

Assay [4] addresses human Thyroid Receptor alpha (THRa1), THRA (gene 7067) (UniProt P10827). In words: ATG_THRa1_TRANS: Attagene TRANS-FACTORIAL HepG2 Assay for human Thyroid Receptor alpha (THRa1) (AID 2283014; active = hit-call score of the fitted dose curve at least 0.9, where 1 is the maximum). The gist of the method: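 Reporter transcript induction, read by capillary electrophoresis of 6-FAM-labelled RT-PCR products, reflects activity of a transfected THRa1-Gal4 fusion in HepG2 liver cells. Cells were dosed for 24 h; activity was fitted in the positive direction against DMSO.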

Read-out in assay [5]: E-selectin (Homo sapiens) (UniProt P16581)
In words: BSK_3C_Eselectin: BioMAP Diversity Plus: 3C Assay for Eselectin Biomarker Activity (AID 2283015).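 For outcome: cell surface E-selectin protein quantified by ELISA 24 h after dosing.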 The note with it: primary human endothelial cells (HUVEC); actives raise or lower the signal. The gist of the method: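 ELISA read-out of E-selectin on endothelial monolayers after 24 h chemical treatment. Human umbilical vein primary cells served as the system, with DMSO defining baseline activity for bidirectional fitting.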

Read-out in assay [6]: Interleukin-1 alpha (IL1a), IL1A (gene 3552)
The assay can be described thus: BSK_BE3C_IL1a: BioMAP Diversity Plus: BE3C Assay for Interleukin-1 alpha (IL1a) Biomarker Activity (AID 2283016). The note with it: primary human bronchial epithelial cells; actives raise or lower the signal. In a few lines: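 Measured in human lung primary bronchial epithelial cells: IL-1a by ELISA at 24 h after dosing, with bidirectional fitting against DMSO.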

Read-out in assay [7]: Monocyte Chemoattractant Protein-1 (MCP1), CCL2 (gene 6347)
In words: BSK_3C_MCP1: BioMAP Diversity Plus: 3C Assay for Monocyte Chemoattractant Protein-1 (MCP1) Biomarker Activity (AID 2283017). The note with it: primary human endothelial cells (HUVEC); actives raise or lower the signal. In a few lines: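 ELISA read-out of MCP-1 from human umbilical vein endothelial cell cultures harvested 24 h post-dosing. Gain or loss of signal was fitted relative to DMSO.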

Read-out in assay [8]: Monocyte Chemoattractant Protein-1 (MCP1), CCL2 (gene 6347)
The assay can be described thus: BSK_4H_MCP1: BioMAP Diversity Plus: 4H Assay for Monocyte Chemoattractant Protein-1 (MCP1) Biomarker Activity (AID 2283018). The following applies: primary human endothelial cells (HUVEC); actives raise or lower the signal. The gist of the method: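 Primary human umbilical vein endothelium is exposed to chemical for 24 h before MCP-1 is assayed by ELISA. Concentration-response fitted bidirectionally relative to DMSO.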

Read-out in assay [9]: Human Leukocyte Antigen - DR isotype (HLADR), HLA-DRA (gene 3122)
In words: BSK_3C_HLADR: BioMAP Diversity Plus: 3C Assay for Human Leukocyte Antigen - DR isotype (HLADR) Biomarker Activity (AID 2283019). The note with it: primary human endothelial cells (HUVEC); actives raise or lower the signal. In a few lines: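 ELISA readout of surface HLA-DR on human umbilical vein endothelium, taken 24 h after chemical treatment. Gain- and loss-of-signal were both fitted relative to DMSO.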

Read-out in assay [10]: Monokine induced gamma interferon (MIG), CXCL9 (gene 4283)
In words: BSK_3C_MIG: BioMAP Diversity Plus: 3C Assay for Monokine induced gamma interferon (MIG) Biomarker Activity (AID 2283021).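 For AC50: MIG protein level measured by immunoassay in the treated endothelial cultures.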 The note with it: primary human endothelial cells (HUVEC); actives raise or lower the signal. In a few lines: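 ELISA-measured MIG in dosed HUVEC 3C cultures at 24 h, analysed by bidirectional fitting with DMSO defining baseline activity.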

The nature of assay [11]: BSK_3C_SRB: Viability Assessment in the BioMAP Diversity Plus: 3C Assay (AID 2283023).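 Note: fitted both ways against DMSO so a hit may be signal rise or drop.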 The following applies: primary human endothelial cells (HUVEC). The gist of the method: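 Absorbance at 560 nm of sulforhodamine B-stained (0.1%) total protein served as a cytotoxicity readout in human umbilical vein endothelial cells, 24 h after chemical treatment. Signal was fitted bidirectionally relative to DMSO.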

Read-out in assay [12]: Matrix Metallopeptidase 1 (MMP1), MMP1 (gene 4312)
The assay can be described thus: BSK_BE3C_MMP1: BioMAP Diversity Plus: BE3C Assay for Matrix Metallopeptidase 1 (MMP1) Biomarker Activity (AID 2283024). The note with it: primary human bronchial epithelial cells; actives raise or lower the signal. The gist of the method:
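In this multiplexed primary-cell system, human bronchial epithelium received chemicals for 24 h before an ELISA for MMP1. Values reflect bidirectional fits normalised to the DMSO baseline.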

Read-out in assay [13]: Pselectin, SELP (gene 6403)
The assay can be described thus: BSK_4H_Pselectin: BioMAP Diversity Plus: 4H Assay for Pselectin Biomarker Activity (AID 2283026). The note with it: primary human endothelial cells (HUVEC); actives raise or lower the signal. In a few lines:
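Bidirectional fits against DMSO gave the endpoint. Cells: primary human umbilical vein endothelium, chemical-treated for 24 h before ELISA detection of P-selectin.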

The nature of assay [14]: BSK_4H_SRB: Viability Assessment in the BioMAP Diversity Plus: 4H Assay (AID 2283027).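 For AC50: curves fitted both ways versus DMSO so AC50 may be loss or gain.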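 Note: cells exposed to compound for 24 h before staining.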 The following applies: primary human endothelial cells (HUVEC). The gist of the method:
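Cytotoxicity readout: sulforhodamine B (0.1%) staining of total protein after 10% TCA fixation, measured at 560 nm in human umbilical vein endothelium at 24 h. DMSO set the baseline; fitting was bidirectional.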

Assay [15] in a line: BSK_BE3C_SRB: Viability Assessment in the BioMAP Diversity Plus: BE3C Assay (AID 2283028).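 For AC50: fitted both ways so AC50 may mark signal gain or loss versus DMSO.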 The following applies: primary human bronchial epithelial cells. In a few lines:
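Cells (human bronchial epithelial, primary) are treated with chemicals, and after 24 h the parallel cultures are fixed in 10% TCA. These are then stained with 0.1% SRB and read at 560 nm. Gain or loss of signal is fitted relative to DMSO.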

Read-out in assay [16]: Thrombomodulin, THBD (gene 7056)
In words: BSK_3C_Thrombomodulin: BioMAP Diversity Plus: 3C Assay for Thrombomodulin Biomarker Activity (AID 2283029). The note with it: primary human endothelial cells (HUVEC); actives raise or lower the signal. The gist of the method: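 In a multiplexed primary-cell system, human umbilical vein endothelium received chemical and was assayed 24 h later for thrombomodulin by ELISA. Parallel cultures were SRB-stained (0.1% SRB after 10% TCA fixation, read at 560 nm) to flag cytotoxicity.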

Assay [17] addresses Retinoic acid receptor RXR-alpha (Homo sapiens) (UniProt P19793). In words: ATG_RXRa_TRANS: Attagene TRANS-FACTORIAL HepG2 Assay for human Retinoid X Receptor alpha (RXRa) (AID 2283012; active = hit-call score of the fitted dose curve at least 0.9, where 1 is the maximum). The gist of the method: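 Chimeric NR-GAL4 trans-activation in HepG2, 24 h treatment; reporter transcripts quantified by fluorescence on capillary electrophoresis, analysed for upward change from DMSO.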

Read-out in assay [18]: Interleukin-8 (IL8), CXCL8 (gene 3576)
In words: BSK_3C_IL8: BioMAP Diversity Plus: 3C Assay for Interleukin-8 (IL8) Biomarker Activity (AID 2283020). The note with it: primary human endothelial cells (HUVEC); actives raise or lower the signal. In a few lines: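 Using DMSO-treated wells as the baseline, bidirectional curve fitting was applied to ELISA-measured IL-8 from human umbilical vein endothelial cultures sampled 24 h after compound addition.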

The target of assay [19] is human Vitamin D Receptor (VDR), VDR (gene 7421) (UniProt P11473). The assay can be described thus: ATG_VDR_TRANS: Attagene TRANS-FACTORIAL HepG2 Assay for human Vitamin D Receptor (VDR) (AID 2283022; active = hit-call score of the fitted dose curve at least 0.9, where 1 is the maximum). The gist of the method:
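Steps: transfect HepG2 with GAL4-UAS-driven reporter constructs; dose compounds 24 h; isolate RNA, reverse-transcribe, PCR-amplify with 6-FAM-labelled primer extension and HpaI digestion; quantify fragments by capillary electrophoresis relative to DMSO.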

Where “and” joins values, the source holds several entries; their conditions need not be identical. Equal values may be shown once. Records with an inconclusive call do not appear. Where a structure was tested more than once in an assay, its records may differ in their call. Calls of active or inactive are those of the source. Rule for the calls, unless noted: active = hit-call score of the fitted dose curve at least 0.9, where 1 is the maximum; inactive = score below 0.9.

Sequence of human RAR-related Orphan Receptor gamma (RORg), RORC (gene 6097) (P51449 whole entry, looked up, the tested form may be a part): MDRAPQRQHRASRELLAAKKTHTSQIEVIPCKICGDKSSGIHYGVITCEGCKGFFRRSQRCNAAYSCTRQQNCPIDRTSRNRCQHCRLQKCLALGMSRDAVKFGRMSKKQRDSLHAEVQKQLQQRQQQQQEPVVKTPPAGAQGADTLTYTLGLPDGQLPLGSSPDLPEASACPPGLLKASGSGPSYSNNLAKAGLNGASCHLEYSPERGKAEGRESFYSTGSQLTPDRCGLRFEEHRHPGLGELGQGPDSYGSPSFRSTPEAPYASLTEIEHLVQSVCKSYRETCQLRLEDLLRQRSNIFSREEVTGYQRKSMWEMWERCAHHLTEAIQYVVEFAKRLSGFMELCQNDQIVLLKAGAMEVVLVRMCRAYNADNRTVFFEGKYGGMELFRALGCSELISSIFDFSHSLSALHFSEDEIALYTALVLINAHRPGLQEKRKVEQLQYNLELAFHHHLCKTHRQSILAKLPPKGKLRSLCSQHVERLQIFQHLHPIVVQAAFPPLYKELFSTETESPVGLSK
Sequence of E-selectin (Homo sapiens) (P16581 whole entry, looked up): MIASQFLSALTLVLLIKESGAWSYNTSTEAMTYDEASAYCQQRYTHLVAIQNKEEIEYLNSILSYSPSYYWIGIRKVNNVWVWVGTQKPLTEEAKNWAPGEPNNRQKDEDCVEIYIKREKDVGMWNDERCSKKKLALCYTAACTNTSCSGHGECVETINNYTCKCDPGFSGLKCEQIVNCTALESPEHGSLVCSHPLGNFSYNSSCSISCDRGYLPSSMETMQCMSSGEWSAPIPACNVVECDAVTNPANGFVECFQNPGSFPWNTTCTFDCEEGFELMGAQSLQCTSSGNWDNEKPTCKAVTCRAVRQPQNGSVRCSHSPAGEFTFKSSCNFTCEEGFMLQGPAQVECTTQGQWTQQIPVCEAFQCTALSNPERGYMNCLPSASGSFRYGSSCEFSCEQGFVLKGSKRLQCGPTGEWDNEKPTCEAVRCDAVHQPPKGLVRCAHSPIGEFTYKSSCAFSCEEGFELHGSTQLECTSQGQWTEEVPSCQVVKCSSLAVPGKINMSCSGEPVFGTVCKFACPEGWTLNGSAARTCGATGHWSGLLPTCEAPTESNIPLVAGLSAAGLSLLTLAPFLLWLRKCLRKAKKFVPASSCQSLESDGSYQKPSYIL
Sequence of Retinoic acid receptor RXR-alpha (Homo sapiens) (P19793 whole entry, looked up, the tested form may be a part): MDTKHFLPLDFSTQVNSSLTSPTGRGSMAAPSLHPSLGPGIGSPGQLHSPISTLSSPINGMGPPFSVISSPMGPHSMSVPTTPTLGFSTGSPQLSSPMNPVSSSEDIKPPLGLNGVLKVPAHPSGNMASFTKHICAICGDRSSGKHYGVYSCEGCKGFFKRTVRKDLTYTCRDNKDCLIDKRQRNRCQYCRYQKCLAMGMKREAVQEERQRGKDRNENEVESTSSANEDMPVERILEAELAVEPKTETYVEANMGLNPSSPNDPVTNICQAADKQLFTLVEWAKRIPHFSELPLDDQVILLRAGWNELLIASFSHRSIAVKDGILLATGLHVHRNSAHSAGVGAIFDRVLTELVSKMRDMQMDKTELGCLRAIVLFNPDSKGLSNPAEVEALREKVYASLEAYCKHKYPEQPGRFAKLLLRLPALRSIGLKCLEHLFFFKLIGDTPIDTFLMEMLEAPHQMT
Sequence of human Retinoid X Receptor beta (RXRb), RXRB (gene 6257) (P28702 whole entry, looked up, the tested form may be a part): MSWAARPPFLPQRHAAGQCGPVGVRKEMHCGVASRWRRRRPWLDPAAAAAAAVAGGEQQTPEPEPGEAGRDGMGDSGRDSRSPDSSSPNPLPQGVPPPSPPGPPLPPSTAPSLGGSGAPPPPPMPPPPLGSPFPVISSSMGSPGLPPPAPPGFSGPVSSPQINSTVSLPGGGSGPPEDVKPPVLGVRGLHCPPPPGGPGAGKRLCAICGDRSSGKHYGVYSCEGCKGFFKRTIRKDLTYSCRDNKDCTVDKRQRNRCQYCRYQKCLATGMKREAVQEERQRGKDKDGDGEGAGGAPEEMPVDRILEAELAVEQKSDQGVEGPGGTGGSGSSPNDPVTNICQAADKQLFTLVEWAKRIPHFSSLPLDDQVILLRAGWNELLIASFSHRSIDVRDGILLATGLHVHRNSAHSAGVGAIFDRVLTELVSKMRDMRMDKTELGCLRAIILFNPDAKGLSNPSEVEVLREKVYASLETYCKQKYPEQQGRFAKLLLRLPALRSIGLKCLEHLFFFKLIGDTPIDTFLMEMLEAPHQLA
Sequence of human Vitamin D Receptor (VDR), VDR (gene 7421) (P11473 whole entry, looked up, the tested form may be a part): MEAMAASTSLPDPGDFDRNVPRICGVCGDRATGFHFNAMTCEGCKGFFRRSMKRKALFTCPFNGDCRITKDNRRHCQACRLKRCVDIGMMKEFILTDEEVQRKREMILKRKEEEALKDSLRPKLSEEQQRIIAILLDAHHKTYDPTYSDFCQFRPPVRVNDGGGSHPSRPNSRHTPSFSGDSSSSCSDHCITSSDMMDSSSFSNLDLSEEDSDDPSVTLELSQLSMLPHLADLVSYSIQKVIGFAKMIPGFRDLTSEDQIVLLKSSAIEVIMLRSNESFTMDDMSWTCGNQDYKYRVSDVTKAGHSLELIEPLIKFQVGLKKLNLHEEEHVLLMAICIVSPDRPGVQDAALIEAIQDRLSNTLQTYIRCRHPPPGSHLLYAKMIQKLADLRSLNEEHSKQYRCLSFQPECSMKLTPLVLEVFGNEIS
Sequence of human Thyroid Receptor alpha (THRa1), THRA (gene 7067) (P10827 whole entry, looked up, the tested form may be a part): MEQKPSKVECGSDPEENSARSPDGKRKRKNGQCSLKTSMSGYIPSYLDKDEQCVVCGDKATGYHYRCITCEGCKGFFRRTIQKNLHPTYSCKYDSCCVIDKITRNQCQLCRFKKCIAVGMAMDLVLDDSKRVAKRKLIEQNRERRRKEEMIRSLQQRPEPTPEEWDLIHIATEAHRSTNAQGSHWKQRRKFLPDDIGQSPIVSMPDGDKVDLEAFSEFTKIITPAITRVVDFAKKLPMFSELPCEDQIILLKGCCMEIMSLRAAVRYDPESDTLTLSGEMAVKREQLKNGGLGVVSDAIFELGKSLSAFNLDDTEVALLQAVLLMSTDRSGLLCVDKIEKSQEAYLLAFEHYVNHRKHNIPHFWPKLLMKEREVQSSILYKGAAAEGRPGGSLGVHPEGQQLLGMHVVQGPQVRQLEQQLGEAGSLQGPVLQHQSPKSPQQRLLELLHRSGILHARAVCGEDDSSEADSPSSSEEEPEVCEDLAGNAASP
Sequence of human RAR-related Orphan Receptor beta (RORb), RORB (gene 6096) (Q92753 whole entry, looked up, the tested form may be a part): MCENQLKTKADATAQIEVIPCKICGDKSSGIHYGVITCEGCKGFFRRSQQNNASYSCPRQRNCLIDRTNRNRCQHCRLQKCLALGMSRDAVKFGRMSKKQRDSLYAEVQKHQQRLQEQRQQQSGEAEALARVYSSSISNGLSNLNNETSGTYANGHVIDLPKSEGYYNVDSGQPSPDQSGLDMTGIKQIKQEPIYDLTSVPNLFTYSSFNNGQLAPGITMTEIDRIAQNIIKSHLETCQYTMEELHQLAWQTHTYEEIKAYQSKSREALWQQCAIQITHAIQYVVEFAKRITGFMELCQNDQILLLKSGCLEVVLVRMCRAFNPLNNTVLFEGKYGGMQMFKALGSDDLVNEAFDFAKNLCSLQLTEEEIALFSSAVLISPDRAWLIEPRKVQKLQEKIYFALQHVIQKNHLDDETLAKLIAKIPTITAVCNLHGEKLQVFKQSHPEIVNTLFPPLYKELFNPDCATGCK

With `O=C(O)C(F)(F)C(F)(F)C(F)(F)C(F)(F)C(F)(F)C(F)(F)C(F)(F)C(F)(F)C(F)(F)C(F)F`, the outcome in assay [1], in [4], in [5], in [7], in assay [8] and in assay [9] was inactive. Besides, the result in [10], in assay [12] and in [13] was inactive. In addition, the AC50 in assay [2] is 50 µM (active); in assay [3], 66 µM (active); in assay [6] it was 17.8 µM (active) and 14.6 µM (active); in [7] it was 47.1 µM (active); in [8], 30 µM (active); in [9], 37.5 µM (active). For the same compound, the concentration at half-maximal activity (AC50) in assay [11] is 47.3 µM (active) and 49.5 µM (active); in assay [14], 48.6 µM (active) and 45.8 µM (active); in assay [15], 21 µM (active) and 20.7 µM (active); in [16], 49.3 µM (active) and 46.1 µM (active).
For the compound `Cc1cccc(N(C)C)c1`, the call in [1], in assay [2] and in assay [4] was inactive.
As for `O=C(O)C(F)(F)C(F)(F)C(F)(F)C(F)(F)F`, the compound was called inactive in [1], in [2], in [17], in [3], in assay [5] and in assay [6]. Moreover, the outcome in assay [7], in [8], in [9], in [18], in assay [10] and in [19] was inactive. Further, the outcome in assay [11], in assay [12], in [13], in [14] and in [16] was inactive. In addition, the AC50 in [16] was 31.2 µM (active).
Regarding `c1ccc(-c2ccccc2-c2ccccc2)cc1`, the call in [1] and in [17] was inactive. The AC50 in assay [3] is 12.7 µM (active).
In the case of `O=C(O)C(F)(F)C(F)(F)C(F)(F)C(F)(F)C(F)(F)C(F)(F)C(F)(F)C(F)(F)C(F)(F)C(F)(F)C(F)(F)C(F)(F)C(F)(F)F`, the call in assay [1], in assay [2], in assay [17], in [3], in [4] and in [5] was inactive. The outcome in assay [6], in [7], in assay [8], in [9], in [10] and in assay [11] was inactive. Further, the outcome in [12], in assay [13], in assay [14] and in assay [16] was inactive.
In the case of `CCCCCCOC(=O)c1ccccc1O`, the call in assay [1], in assay [2], in assay [6], in [19], in assay [12] and in [15] was inactive. In addition, the outcome in [16] was inactive. The concentration at half-maximal activity (AC50) in [5] was 38.5 µM (active) and 46.9 µM (active); in assay [7], 41.9 µM (active) and 38 µM (active); in assay [8], 33.5 µM (active) and 34.3 µM (active); in [9], 37.4 µM (active) and 43.7 µM (active); in [10], 41.2 µM (active) and 40.8 µM (active); in assay [11], 39.5 µM (active) and 43.2 µM (active). Besides, the AC50 in assay [13] is 40.7 µM (active) and 41.9 µM (active); in assay [14] it was 44.2 µM (active) and 42.6 µM (active).
With `COC(OC(C)=O)c1ccccc1` (centres undefined), the compound was called inactive in [1], in [2], in [17] and in assay [4].
With `CC(C)(C)C(=O)CC(=O)C(F)(F)C(F)(F)C(F)(F)F`, the result in [1], in assay [2], in assay [3], in assay [5], in assay [6] and in [7] was inactive. For the same compound, the outcome in assay [8], in assay [9], in assay [10], in assay [19], in [11] and in [12] was inactive. The result in assay [13], in assay [14] and in assay [15] was inactive. For the same compound, the AC50 in assay [9] was 30 µM (active); in [11] it was 48.3 µM (active); in assay [13], 5.95 µM (active); in [16], 41.2 µM (active) and 47.3 µM (active).
Turning to `CC(C)(C)c1ccc(OC2CCCCC2O)cc1` (centres undefined), the compound was classed as inactive in [1], in assay [2], in assay [3], in [4] and in assay [19]. In addition, the AC50 in assay [17] was 26.2 µM (active).
For `C1COCCN1`, the compound was called inactive in [1], in [2], in assay [17], in [3], in assay [4] and in assay [19].
Turning to `[Co]`, the outcome in assay [1], in assay [2], in [17], in assay [3] and in assay [4] was inactive.
